# High-throughput results from PubChem.
# An excerpt weighted towards active compounds, which were near 1.1% of everything screened.
# RPL19A-GFP yeast – alters RPL19A-GFP fluorescence in TOR pathway yeast screen; S. cerevisiae RPL19A-GFP strain, flow cytometry, 3 h; hits give low values; percent response vs DMSO, % at 10 µM; 330,000 compounds, 0.3% hits; AID 2025;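 active means percent response vs DMSO below 50%; inconclusive means fewer than 70 events counted for the yeast strain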;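 further: median channel GFP fluorescence of the barcoded RPL19A-GFP strain; ratio of sample median GFP to plate DMSO average so 100% = DMSO; lower means less RPL19A-GFP as with rapamycin TOR inhibition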
# VLA-4 inh – inhibition in a human VLA-4 binding assay; P13612; VLA-4 expressing cells, ligand binding flow cytometry; inhibition, % (about 7 µM as worked out from the volumes in the protocol); 330,000 compounds, 0.2% hits; in the data active means inhibition above about 50%
# Target sequence (P13612 whole entry, looked up): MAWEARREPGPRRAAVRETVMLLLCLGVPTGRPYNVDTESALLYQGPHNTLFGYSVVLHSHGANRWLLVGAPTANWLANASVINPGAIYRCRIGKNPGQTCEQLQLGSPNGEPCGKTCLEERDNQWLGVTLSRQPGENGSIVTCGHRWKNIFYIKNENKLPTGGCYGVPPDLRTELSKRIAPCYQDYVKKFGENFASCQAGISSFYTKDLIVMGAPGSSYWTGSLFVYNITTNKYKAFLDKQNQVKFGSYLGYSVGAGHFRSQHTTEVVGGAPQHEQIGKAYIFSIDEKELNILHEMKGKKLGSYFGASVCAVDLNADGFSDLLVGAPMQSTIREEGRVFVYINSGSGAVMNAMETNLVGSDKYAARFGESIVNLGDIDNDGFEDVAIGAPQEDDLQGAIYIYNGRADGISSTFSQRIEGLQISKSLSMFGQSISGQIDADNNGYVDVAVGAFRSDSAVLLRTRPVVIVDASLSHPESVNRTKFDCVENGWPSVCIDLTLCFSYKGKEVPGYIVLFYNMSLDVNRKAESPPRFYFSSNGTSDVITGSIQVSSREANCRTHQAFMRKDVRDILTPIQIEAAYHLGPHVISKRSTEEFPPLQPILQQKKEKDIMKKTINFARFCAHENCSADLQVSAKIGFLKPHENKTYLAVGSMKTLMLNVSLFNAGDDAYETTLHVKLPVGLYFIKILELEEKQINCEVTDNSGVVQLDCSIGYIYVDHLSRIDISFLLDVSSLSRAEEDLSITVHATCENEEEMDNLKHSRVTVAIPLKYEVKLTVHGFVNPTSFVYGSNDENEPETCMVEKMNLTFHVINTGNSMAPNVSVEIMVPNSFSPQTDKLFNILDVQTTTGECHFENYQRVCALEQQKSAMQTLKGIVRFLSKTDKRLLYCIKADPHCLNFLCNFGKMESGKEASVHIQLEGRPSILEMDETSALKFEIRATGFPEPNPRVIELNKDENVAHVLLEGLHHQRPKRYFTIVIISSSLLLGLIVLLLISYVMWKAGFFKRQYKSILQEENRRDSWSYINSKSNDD
# CIT2-GFP yeast – alters CIT2-GFP fluorescence in TOR pathway yeast screen. S. cerevisiae CIT2-GFP strain, flow cytometry, 3 h; 100 means same as DMSO wells. GFP response vs DMSO, % at 10 µM. 320,000 compounds, 0.065% hits;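 active means GFP response relative to DMSO above a set limit, near the screen mean plus 3 SD, cut at about 150% in these data; inconclusive means Fewer than 70 cells measured for a yeast strain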;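 further: ratio of well median GFP fluorescence to mean of DMSO wells on the plate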
# LAP4 TOR yeast – alters LAP4-GFP fluorescence in TOR pathway yeast screen. S. cerevisiae LAP4-GFP multiplex, flow cytometry GFP, 3 h; median GFP as percent of DMSO wells. GFP response vs DMSO, % at 10 µM. AID 2023. 320,000 compounds, 0.34% hits;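 active means GFP response vs DMSO above a set limit, about the screen mean plus 3 SD, cut at about 150% in these data; inconclusive means under 70 cell events counted for the yeast strain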
# MEP2 TOR yeast – alters MEP2-GFP fluorescence in TOR pathway yeast screen | S. cerevisiae MEP2-GFP strain, flow cytometry GFP, 3 h; 100% = DMSO control level | GFP response vs DMSO, % at 10 µM | 330,000 compounds, 0.51% hits | AID 2016;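 active means GFP response versus DMSO above a set limit, roughly screen mean plus 3 SD, cut at about 180% in these data; inconclusive means fewer than 70 cells counted for a yeast strain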;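 further: median GFP fluorescence of the barcode-gated MEP2-GFP cells per well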
# AGP1 TOR yeast – alters AGP1-GFP fluorescence in TOR pathway yeast screen; S. cerevisiae AGP1-GFP multiplex flow cytometry, 3 h; GFP as percent of DMSO wells; GFP response vs DMSO, % at 10 µM; 320,000 compounds, 0.02% hits;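 active means GFP response relative to DMSO above a set limit, near screen average plus 3 SD, cut at about 150% in these data; inconclusive means fewer than 70 cells counted for the yeast strain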;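 further: median GFP channel fluorescence of the gated AGP1 strain per well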
# Numbers without * were called inactive; i = inactive; u = inconclusive; x = not tested or not shown; + = active, no number; [ ] = another dose, or the depositor's remark.
SMILES,RPL19A-GFP yeast,VLA-4 inh,CIT2-GFP yeast,LAP4 TOR yeast,MEP2 TOR yeast,AGP1 TOR yeast
COC(=O)c1cn(CC(=O)Nc2ccc(OC)cc2)c2ccccc12,100,17,100,80,108,95
CCN(CC)c1ccc(/C=C/C(=O)c2ccc(Br)cc2)cc1,96,i,78,118,101,84
O=c1[nH]c2ccccc2nc1-c1ccc(Cl)cc1,45*[may fluoresce violet],-55,u,98,570*[may fluoresce violet],u
CC1CCCC(C)N1CCNC(=O)CCc1nnc2n(Cc3ccccc3)c(=O)c3ccccc3n12 (stereo not drawn),98,-13,103,93,100,103
O=C(c1cc(-c2ccc(Cl)cc2)n[nH]1)N1CCc2ccccc2C1,100,7,100,97,98,100
O=Cc1coc2c(ccc3ccccc32)c1=O,98,-9,93,109,91,79
CN1CCN(c2ccc(S(=O)(=O)N3CCCCC3)cn2)CC1,56,1,u,87,208*[may fluoresce violet],x
Cc1c(C)c2cc(Cl)c(OC(C)C(=O)NCCN3CCOCC3)cc2oc1=O (stereo not drawn),19*[may fluoresce violet],8,u,76,149,u
CCN(C(=O)c1cc2c(=O)n3cccc(C)c3nc2s1)C1CCCCC1,54,-3,u,76,190*[may fluoresce violet],u
CC1CCCN(C(=O)CN(C)S(=O)(=O)c2ccc3c(c2)c(=O)n(C)c(=O)n3C)C1 (stereo not drawn),104,0,104,97,108,100
COc1ccc(/C=C2\SC(N)=NC2=O)cc1,103,-4,101,105,105,99
CCOC(=O)c1ccc(-c2ccc3c(=O)c4ccccc4n(C)c3c2)cc1F,99,6,95,105,110,102
COc1ccc(-n2c(=S)[nH]c3cc(C(=O)NCCCN4CCCC4=O)ccc3c2=O)cc1OC,47*[may fluoresce violet],0,u,u,u,u
CCCCn1c(=O)c2ccccc2n2c(=S)[nH]nc12,43*[may fluoresce violet],3,u,100,236*[may fluoresce violet],u
Cc1ccc(CN2CC(C(=O)NCCCSc3ccccc3)CC2=O)cc1 (stereo not drawn),99,11,97,92,101,96
Cc1ccc(SCC(=O)N(C)CC(=O)Nc2cccc(F)c2)c(C)c1,94,1,90,98,88,92
CC1CN(c2nc3ccccc3nc2C(C#N)C(=O)NC2CCCCC2)CC(C)O1 (stereo not drawn),98,2,104,104,99,102
O=C(CSc1nc(C2CC2)nc2sc3c(c12)CCCC3)NCc1ccco1,100,6,108,105,109,111
CCC(=O)N1CCCc2cc(S(=O)(=O)NCc3cccs3)ccc21,21*[may fluoresce violet],-2,x,u,u,u
N=c1c(C(=O)NCC2CCCO2)cc2c(=O)n3ccccc3nc2n1Cc1ccc(F)cc1 (stereo not drawn),14*[may fluoresce violet],12,u,59,179*[may fluoresce violet],u
O=C1CCC([N+](=O)[O-])C(c2ccc(Cl)cc2)N1 (stereo not drawn),43*[may fluoresce violet],10,u,u,u,u
O=C(c1cccc(F)c1)N1CCC(N2CCOCC2)CC1,x,4,u,84,262*[may fluoresce violet],33
Cc1ccc(-n2c(Cl)c(Cl)nc(Cl)c2=O)cc1,55,-87,u,183*[may fluoresce violet],98,10
CCc1ccccc1NC(=S)Nn1cnnc1,112,-5,99,68,102,96
Cc1cc(N2CCOCC2)nc2ccc(NC(=O)C3CCC(C)CC3)cc12 (stereo not drawn),57,-18,u,95,184*[may fluoresce violet],24
SMILES,RPL19A-GFP yeast,VLA-4 inh,CIT2-GFP yeast,LAP4 TOR yeast,MEP2 TOR yeast,AGP1 TOR yeast
CCOCCCn1c(=N)c(C(=O)NCCN2CCOCC2)cc2c(=O)n3cccc(C)c3nc21,u,2,u,u,u,u
Cc1ccc(S(=O)(=O)c2cc3c(=O)n4ccccc4nc3n(C3CCCC3)c2=N)cc1,u,0,u,93,291*[may fluoresce red and violet],u
CN(c1ccccc1)S(=O)(=O)c1cc(Cl)ccc1Cl,93,51*,86,107,98,90
CC(=O)Nc1ccc(C(=O)N2CC(=O)NC(=O)C2)cc1,63,21,u,104,176*[may fluoresce violet],24
Cc1ccc(NC(=O)CN(C)C(=O)C(Sc2ccccc2)c2ccccc2)cc1 (stereo not drawn),101,-10,98,100,103,101
Clc1ccccc1N=C1NN=C(c2cccs2)CS1,92,-21,90,155*,96,93
CC(C)(C)c1ccc(C(=O)NCCC(=O)N2CCC3(CC2)NCCc2[nH]cnc23)cc1,17*[may fluoresce violet],-4,u,81,189*[may fluoresce violet],u
CC(NC(=O)CN(c1cccc(C(F)(F)F)c1)S(C)(=O)=O)c1ccccc1 (stereo not drawn),106,-1,105,103,109,110
CCCCCCCCC1CC(C(=O)Nc2ccccc2)C(=O)O1 (stereo not drawn),103,0,102,110,97,113
CC(C)(CNC(=O)c1cccs1)N1CCOCC1,104,6,90,110,103,102
Clc1ccc(Oc2nc3ccccc3n3cccc23)cc1,64,8,u,112,232*[may fluoresce violet],x
COc1ccc(NC(=O)c2ccccc2NC(=O)c2ccccc2)cc1,107,13,140,132,190*,94
Cc1nnc(NC(=O)c2csc3c2CCC(C)C3)s1 (stereo not drawn),92,3,79,155*,101,92
Cc1cccc(N(CC(=O)NC2CCCC2)C(=O)CCC(=O)Nc2ccccn2)c1,55,-4,u,77,280*[may fluoresce violet],u
Cc1ccc(NC(=O)CCCSc2nc3ccccc3[nH]2)cc1,111,i,165*,123,154,107
Cc1nnc(SCCn2c(N3CCN(C)CC3)nc3c2c(=O)[nH]c(=O)n3C)s1,65,-8,u,95,184*[may fluoresce violet],20
Cc1cc(Nc2cc(Cl)nc(Sc3ccc(NC(=O)C4CC4)cc3)n2)n[nH]1,101,-7,102,109,94,90
COc1ccc(/C=C/CN2CCC(n3nccc3NC(=O)C3CCCC3)CC2)cc1,103,3,98,97,106,98
CCN(CC(=O)Nc1ccccc1C(F)(F)F)CC(=O)NC1CC1,100,1,97,92,88,97
COc1ccc(N=c2oc3cc(O)ccc3cc2C(=O)NCC2CCCO2)c(OC)c1 (stereo not drawn),43*[may fluoresce violet],22,u,82,348*[may fluoresce violet],u
c1ccc(-c2cc3cc4c(cc3cn2)OCO4)cc1,48*[may fluoresce violet],-11,u,102,222*[may fluoresce violet],19
